In ChEMBL document CHEMBL1961873, “Compounds: GSK PKIS; Assays: Nanosyn kinase panel” (2012):

Molecular target: Serine/threonine-protein kinase 10 (Homo sapiens) (UniProt O94804)
Conditions: at 0.1 µM

Serine/threonine-protein kinase 10 (Homo sapiens), sequence (O94804 whole entry, looked up): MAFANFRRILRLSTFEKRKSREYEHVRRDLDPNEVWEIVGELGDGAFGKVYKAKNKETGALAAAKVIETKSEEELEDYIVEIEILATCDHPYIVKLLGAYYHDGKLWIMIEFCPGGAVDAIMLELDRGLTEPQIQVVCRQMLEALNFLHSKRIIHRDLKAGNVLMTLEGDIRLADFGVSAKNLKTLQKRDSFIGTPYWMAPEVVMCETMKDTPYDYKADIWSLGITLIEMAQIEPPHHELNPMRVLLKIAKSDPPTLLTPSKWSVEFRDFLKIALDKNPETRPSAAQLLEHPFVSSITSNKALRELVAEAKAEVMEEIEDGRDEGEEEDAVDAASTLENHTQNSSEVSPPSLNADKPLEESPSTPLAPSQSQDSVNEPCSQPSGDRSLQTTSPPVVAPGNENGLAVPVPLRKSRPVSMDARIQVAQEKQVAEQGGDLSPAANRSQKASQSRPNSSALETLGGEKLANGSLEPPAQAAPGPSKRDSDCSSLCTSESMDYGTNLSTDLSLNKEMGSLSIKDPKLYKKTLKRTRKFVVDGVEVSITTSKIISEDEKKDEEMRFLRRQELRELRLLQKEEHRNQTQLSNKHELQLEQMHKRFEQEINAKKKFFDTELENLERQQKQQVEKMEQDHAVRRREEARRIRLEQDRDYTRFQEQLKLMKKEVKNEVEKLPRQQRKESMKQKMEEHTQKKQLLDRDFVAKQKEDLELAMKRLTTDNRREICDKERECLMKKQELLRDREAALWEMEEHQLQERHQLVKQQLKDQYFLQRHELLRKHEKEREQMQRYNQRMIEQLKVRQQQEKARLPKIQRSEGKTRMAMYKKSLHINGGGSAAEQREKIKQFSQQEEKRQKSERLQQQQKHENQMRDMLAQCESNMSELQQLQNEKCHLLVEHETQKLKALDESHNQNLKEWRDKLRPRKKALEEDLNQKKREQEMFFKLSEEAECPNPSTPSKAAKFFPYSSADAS

Row | SMILES | inhibition [%]
1 | O=C1Nc2ccc(I)cc2C1=Cc1cc(Br)c(O)c(Br)c1 | 4.81
2 | CCS(=O)(=O)c1ccc(OC)c(Nc2ncc(-c3cccc(-c4ccccc4F)c3)o2)c1 | 2.05
3 | COc1ccc(-c2ccc3c(NC(=O)C4CC4)n[nH]c3n2)cc1 | 4.51
4 | CCc1ccc(Oc2nccc(-c3c(-c4ccc(F)cc4)ncn3C3CCNCC3)n2)cc1 | 4.86
5 | NCc1ccc(-n2c(-c3nonc3N)nc3cnccc32)cc1 | 8.16
6 | CN1CCN(CCCNc2nc3ccc(Oc4ccc(NC(=O)Nc5cc(C(F)(F)F)ccc5F)cc4)cc3[nH]2)CC1 | 15.9
7 | NS(=O)(=O)c1ccc(Nc2cc(-c3ccc(O)c(F)c3)n[nH]2)cc1 | -0.42
8 | NS(=O)(=O)c1ccc(N/N=C2\C(=O)Nc3ccc(-c4cnco4)cc32)cc1 | 2.55
9 | CCc1cccc(CC)c1/C=C/c1cncc(C(=O)NC)c1 | 1.38
10 | FC(F)(F)c1cccc(Nc2nccc(-c3cnn4nc(-c5ccccc5)ccc34)n2)c1 | 3.86
11 | COc1ccc2cc(-c3c(-c4ccncc4)nc(-c4ccc([S+](C)[O-])cc4C)n3C)ccc2c1 (stereo not drawn) | 52.4
12 | CCS(=O)(=O)c1ccc(OC)c(Nc2ncc(-c3ccccc3Cl)o2)c1 | 2.59
13 | C[C@@H](Oc1cc(-n2cnc3ccc(OCC4CCN(C)CC4)cc32)sc1C(N)=O)c1ccccc1Cl | 63.3
14 | C[C@@H](Oc1cc(-n2cnc3ccc(OC4CCN(C)CC4)cc32)sc1C(N)=O)c1ccccc1Cl | 50.1
15 | CCN(CC)Cc1ccc(Nc2nccc(-c3cnn4ncccc34)n2)cc1 | 7.37
16 | Fc1ccc(-c2ncn(CCCN3CCOCC3)c2-c2ccncc2)cc1 | 1.1
17 | Fc1ccc(-c2nc3n(c2-c2ccncc2)CCS3)cc1 | 1.88

Row | SMILES | inhibition [%]
18 | Fc1ccc(-c2ncn(C3CCNCC3)c2-c2ccnc(Oc3ccc4c(c3)OCO4)n2)cc1 | 8.13
19 | Fc1ccc(-c2c(-c3ccncc3)nc3n2CCS3)cc1 | -1.08
20 | O=C(Nc1n[nH]c2nc(-c3ccc(O)cc3)c(Br)cc12)C1CC1 | 16.2
21 | CN(C)CCOc1ccc(-c2cc(-c3ccc4c(c3)CCC4=NO)c(-c3ccncc3)o2)cc1 | 16.8
22 | COc1ccc(C2=C(N3CCc4ccccc43)C(=O)NC2=O)cc1 | 4.19
23 | CN(c1ccc(NC(=O)Nc2c(Cl)cccc2Cl)cc1)c1ccnc(Nc2cccc(CS(C)(=O)=O)c2)n1 | 90.8
24 | Cc1ccc(C(=O)NC2CCC2)cc1-c1ccc(C(=O)NCC2CC2)cc1 | 2.19
25 | COc1cccc(-n2cnc3c(N/N=C/c4ccncc4)ncnc32)c1 | 4.49
26 | Cc1ccc(C(=O)NC(C)C)cc1-c1ccc(C(=O)NCC2CC2)cc1 | -2.21
27 | NC(=O)Cc1ccccc1Oc1nccc(-c2c(-c3ccc(F)cc3)ncn2C2CCNCC2)n1 | 3.78
28 | O=C1Nc2ccccc2/C1=C/Nc1ccc(-n2cncn2)cc1 | 4.16
29 | c1ccc(Oc2ccc(Nc3ncc(-c4ccccc4)o3)cc2)cc1 | 0.49
30 | COc1cc2ncn(-c3cc(OCc4ccccc4C(F)(F)F)c(C(C)=O)s3)c2cc1OC | 10.5
31 | COc1ccc2ncn(-c3cc(O[C@H](C)c4ccccc4Cl)c(C(N)=O)s3)c2c1 | 20.3
32 | CCc1nccc2c1nc(-c1nonc1N)n2CC | -0.01
33 | CN(C)c1ccc2c(c1)/C(=C/Nc1ccc(S(N)(=O)=O)cc1)C(=O)N2 | 3
34 | COc1cc2ncn(-c3cc(OCc4cccs4)c(C(N)=O)s3)c2cc1OC | 75.9

Molecular target: Serine/threonine-protein kinase 10 (Homo sapiens) (UniProt O94804)
Conditions: at 1 µM

Row | SMILES | inhibition [%]
35 | O=C1Nc2ccc(I)cc2C1=Cc1cc(Br)c(O)c(Br)c1 | 7.92
36 | CCS(=O)(=O)c1ccc(OC)c(Nc2ncc(-c3cccc(-c4ccccc4F)c3)o2)c1 | 15.4
37 | COc1ccc(-c2ccc3c(NC(=O)C4CC4)n[nH]c3n2)cc1 | 8.53
38 | CCc1ccc(Oc2nccc(-c3c(-c4ccc(F)cc4)ncn3C3CCNCC3)n2)cc1 | 8.03
39 | NCc1ccc(-n2c(-c3nonc3N)nc3cnccc32)cc1 | 24.2
40 | CN1CCN(CCCNc2nc3ccc(Oc4ccc(NC(=O)Nc5cc(C(F)(F)F)ccc5F)cc4)cc3[nH]2)CC1 | 53
41 | NS(=O)(=O)c1ccc(Nc2cc(-c3ccc(O)c(F)c3)n[nH]2)cc1 | 16.4
42 | NS(=O)(=O)c1ccc(N/N=C2\C(=O)Nc3ccc(-c4cnco4)cc32)cc1 | 8.33
43 | CCc1cccc(CC)c1/C=C/c1cncc(C(=O)NC)c1 | 5.08
44 | FC(F)(F)c1cccc(Nc2nccc(-c3cnn4nc(-c5ccccc5)ccc34)n2)c1 | 5.68
45 | COc1ccc2cc(-c3c(-c4ccncc4)nc(-c4ccc([S+](C)[O-])cc4C)n3C)ccc2c1 (stereo not drawn) | 97.3
46 | CCS(=O)(=O)c1ccc(OC)c(Nc2ncc(-c3ccccc3Cl)o2)c1 | 6.5
47 | C[C@@H](Oc1cc(-n2cnc3ccc(OCC4CCN(C)CC4)cc32)sc1C(N)=O)c1ccccc1Cl | 86.9
48 | C[C@@H](Oc1cc(-n2cnc3ccc(OC4CCN(C)CC4)cc32)sc1C(N)=O)c1ccccc1Cl | 81.4
49 | CCN(CC)Cc1ccc(Nc2nccc(-c3cnn4ncccc34)n2)cc1 | 18
50 | Fc1ccc(-c2ncn(CCCN3CCOCC3)c2-c2ccncc2)cc1 | 3.83
51 | Fc1ccc(-c2nc3n(c2-c2ccncc2)CCS3)cc1 | 6.87

Row | SMILES | inhibition [%]
52 | Fc1ccc(-c2ncn(C3CCNCC3)c2-c2ccnc(Oc3ccc4c(c3)OCO4)n2)cc1 | 7.17
53 | Fc1ccc(-c2c(-c3ccncc3)nc3n2CCS3)cc1 | 7.95
54 | O=C(Nc1n[nH]c2nc(-c3ccc(O)cc3)c(Br)cc12)C1CC1 | 61.3
55 | CN(C)CCOc1ccc(-c2cc(-c3ccc4c(c3)CCC4=NO)c(-c3ccncc3)o2)cc1 | 62.6
56 | COc1ccc(C2=C(N3CCc4ccccc43)C(=O)NC2=O)cc1 | 10.4
57 | CN(c1ccc(NC(=O)Nc2c(Cl)cccc2Cl)cc1)c1ccnc(Nc2cccc(CS(C)(=O)=O)c2)n1 | 86.5
58 | Cc1ccc(C(=O)NC2CCC2)cc1-c1ccc(C(=O)NCC2CC2)cc1 | 6.8
59 | COc1cccc(-n2cnc3c(N/N=C/c4ccncc4)ncnc32)c1 | 16.3
60 | Cc1ccc(C(=O)NC(C)C)cc1-c1ccc(C(=O)NCC2CC2)cc1 | -5.65
61 | NC(=O)Cc1ccccc1Oc1nccc(-c2c(-c3ccc(F)cc3)ncn2C2CCNCC2)n1 | 5.45
62 | O=C1Nc2ccccc2/C1=C/Nc1ccc(-n2cncn2)cc1 | 12.6
63 | c1ccc(Oc2ccc(Nc3ncc(-c4ccccc4)o3)cc2)cc1 | 2.71
64 | COc1cc2ncn(-c3cc(OCc4ccccc4C(F)(F)F)c(C(C)=O)s3)c2cc1OC | 42.8
65 | COc1ccc2ncn(-c3cc(O[C@H](C)c4ccccc4Cl)c(C(N)=O)s3)c2c1 | 59.1
66 | CCc1nccc2c1nc(-c1nonc1N)n2CC | 3.09
67 | CN(C)c1ccc2c(c1)/C(=C/Nc1ccc(S(N)(=O)=O)cc1)C(=O)N2 | 18.1
68 | COc1cc2ncn(-c3cc(OCc4cccs4)c(C(N)=O)s3)c2cc1OC | 93.5
